Test [1] deals with Calcium/calmodulin-dependent protein kinase type II subunit alpha (Homo sapiens) (UniProt Q9UQM7). The settings on record: at 1 µM.
For test [2], the target named is Calcium/calmodulin-dependent protein kinase type II subunit delta (Homo sapiens) (UniProt Q13557). The settings on record: at 0.1 µM.
Test [3] shares this target. The settings on record: at 1 µM.
Test [4] has as its target T1, Calcium/calmodulin-dependent protein kinase type IV (Homo sapiens) (UniProt Q16566).
T1 sequence (whole entry): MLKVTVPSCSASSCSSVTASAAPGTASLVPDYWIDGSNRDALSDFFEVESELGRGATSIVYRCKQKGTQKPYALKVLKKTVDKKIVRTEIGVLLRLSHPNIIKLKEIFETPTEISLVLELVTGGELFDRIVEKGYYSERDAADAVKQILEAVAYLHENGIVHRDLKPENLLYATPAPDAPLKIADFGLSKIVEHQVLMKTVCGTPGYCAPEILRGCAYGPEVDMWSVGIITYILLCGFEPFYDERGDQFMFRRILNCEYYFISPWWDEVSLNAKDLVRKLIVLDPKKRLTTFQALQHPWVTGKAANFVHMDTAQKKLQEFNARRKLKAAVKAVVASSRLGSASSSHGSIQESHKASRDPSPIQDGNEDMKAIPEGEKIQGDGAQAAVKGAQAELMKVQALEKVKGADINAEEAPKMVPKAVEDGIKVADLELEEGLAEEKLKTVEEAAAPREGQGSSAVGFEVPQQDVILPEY
Particulars: at 0.1 µM.

Test [5] concerns the target T1, Calcium/calmodulin-dependent protein kinase type IV (Homo sapiens). Particulars: at 1 µM.
Test [6] has as its target T2, Serine/threonine-protein kinase Chk1 (Homo sapiens) (UniProt O14757).
T2 sequence (whole entry): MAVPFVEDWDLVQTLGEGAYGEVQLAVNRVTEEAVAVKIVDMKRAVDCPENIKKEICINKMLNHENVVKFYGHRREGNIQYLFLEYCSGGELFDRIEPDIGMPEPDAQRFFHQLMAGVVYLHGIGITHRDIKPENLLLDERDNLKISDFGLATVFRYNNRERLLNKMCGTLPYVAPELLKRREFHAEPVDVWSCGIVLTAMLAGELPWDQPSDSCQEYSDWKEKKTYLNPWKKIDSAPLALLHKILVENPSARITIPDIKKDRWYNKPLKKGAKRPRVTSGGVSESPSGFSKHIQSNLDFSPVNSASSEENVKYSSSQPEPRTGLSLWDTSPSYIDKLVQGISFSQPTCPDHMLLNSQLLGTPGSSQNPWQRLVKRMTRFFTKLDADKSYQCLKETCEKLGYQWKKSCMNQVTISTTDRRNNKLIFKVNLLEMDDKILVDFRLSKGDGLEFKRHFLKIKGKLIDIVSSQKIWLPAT
Particulars: at 0.1 µM.

The target of test [7] is T2, Serine/threonine-protein kinase Chk1 (Homo sapiens). The settings on record: at 1 µM.
Test [8] addresses Serine/threonine-protein kinase Chk2 (Homo sapiens) (UniProt O96017). Particulars: at 0.1 µM.
Test [9] has the same target. Particulars: at 1 µM.
In test [10] the target is Death-associated protein kinase 1 (Homo sapiens) (UniProt P53355). The settings on record: at 0.1 µM.
Sequence of Death-associated protein kinase 1 (Homo sapiens) (P53355 whole entry, looked up): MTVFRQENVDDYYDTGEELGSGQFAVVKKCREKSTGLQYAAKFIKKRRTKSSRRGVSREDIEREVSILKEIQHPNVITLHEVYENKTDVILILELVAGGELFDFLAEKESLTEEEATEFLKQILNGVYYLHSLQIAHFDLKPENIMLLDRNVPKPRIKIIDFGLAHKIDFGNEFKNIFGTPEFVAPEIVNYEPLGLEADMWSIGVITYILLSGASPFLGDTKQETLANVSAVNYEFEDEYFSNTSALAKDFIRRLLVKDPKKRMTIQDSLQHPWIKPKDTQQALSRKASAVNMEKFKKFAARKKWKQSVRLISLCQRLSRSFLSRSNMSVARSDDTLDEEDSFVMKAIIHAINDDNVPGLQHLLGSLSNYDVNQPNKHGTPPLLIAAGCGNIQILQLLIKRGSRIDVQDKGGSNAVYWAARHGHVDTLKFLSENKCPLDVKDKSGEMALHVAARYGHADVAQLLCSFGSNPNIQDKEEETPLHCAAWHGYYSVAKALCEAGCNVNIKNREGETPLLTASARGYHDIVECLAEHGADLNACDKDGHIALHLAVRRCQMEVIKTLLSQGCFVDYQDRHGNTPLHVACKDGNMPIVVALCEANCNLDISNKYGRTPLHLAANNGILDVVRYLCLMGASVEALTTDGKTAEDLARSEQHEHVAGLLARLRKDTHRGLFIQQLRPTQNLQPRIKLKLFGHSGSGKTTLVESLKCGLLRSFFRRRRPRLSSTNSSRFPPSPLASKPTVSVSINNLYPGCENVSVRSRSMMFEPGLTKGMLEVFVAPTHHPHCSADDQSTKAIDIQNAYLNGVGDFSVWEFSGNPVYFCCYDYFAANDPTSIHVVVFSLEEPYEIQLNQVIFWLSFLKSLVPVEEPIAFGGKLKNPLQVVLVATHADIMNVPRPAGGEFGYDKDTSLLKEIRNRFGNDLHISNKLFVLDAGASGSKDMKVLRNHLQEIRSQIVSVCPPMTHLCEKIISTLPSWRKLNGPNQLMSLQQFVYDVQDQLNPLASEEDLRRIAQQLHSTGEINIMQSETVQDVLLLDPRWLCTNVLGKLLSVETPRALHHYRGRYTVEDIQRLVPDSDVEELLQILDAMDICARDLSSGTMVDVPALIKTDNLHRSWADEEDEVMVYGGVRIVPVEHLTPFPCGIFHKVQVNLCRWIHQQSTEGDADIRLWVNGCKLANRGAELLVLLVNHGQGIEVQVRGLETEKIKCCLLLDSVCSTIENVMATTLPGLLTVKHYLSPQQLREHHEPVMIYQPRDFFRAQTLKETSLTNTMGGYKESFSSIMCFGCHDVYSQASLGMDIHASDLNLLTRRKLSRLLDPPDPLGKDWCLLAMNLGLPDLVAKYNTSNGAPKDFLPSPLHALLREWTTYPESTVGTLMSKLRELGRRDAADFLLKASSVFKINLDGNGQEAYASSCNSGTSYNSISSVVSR
Test [11] shares this target. The settings on record: at 1 µM.
Test [12] deals with T3, Serine/threonine-protein kinase DCLK2 (Homo sapiens) (UniProt Q8N568).
T3 sequence (whole entry): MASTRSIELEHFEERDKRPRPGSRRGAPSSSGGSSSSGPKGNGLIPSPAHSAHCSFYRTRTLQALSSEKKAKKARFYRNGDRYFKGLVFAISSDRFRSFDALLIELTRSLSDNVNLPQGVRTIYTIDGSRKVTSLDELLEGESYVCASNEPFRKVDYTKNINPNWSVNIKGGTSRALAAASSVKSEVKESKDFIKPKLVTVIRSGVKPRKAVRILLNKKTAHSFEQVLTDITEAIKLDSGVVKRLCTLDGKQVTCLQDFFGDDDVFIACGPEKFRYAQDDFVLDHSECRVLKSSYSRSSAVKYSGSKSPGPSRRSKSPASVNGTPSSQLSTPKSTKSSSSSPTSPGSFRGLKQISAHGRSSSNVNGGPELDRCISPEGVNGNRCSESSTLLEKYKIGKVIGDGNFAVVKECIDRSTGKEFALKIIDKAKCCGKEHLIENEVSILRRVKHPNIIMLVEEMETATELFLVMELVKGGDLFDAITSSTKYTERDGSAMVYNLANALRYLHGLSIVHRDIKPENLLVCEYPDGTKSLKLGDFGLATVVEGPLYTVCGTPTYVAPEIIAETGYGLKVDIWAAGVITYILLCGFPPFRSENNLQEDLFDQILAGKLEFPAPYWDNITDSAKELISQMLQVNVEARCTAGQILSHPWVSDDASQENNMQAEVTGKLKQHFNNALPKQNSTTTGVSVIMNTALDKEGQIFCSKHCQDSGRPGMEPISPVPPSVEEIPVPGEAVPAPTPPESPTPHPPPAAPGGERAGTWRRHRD
The settings on record: at 0.1 µM.

Test [13] addresses T3, Serine/threonine-protein kinase DCLK2 (Homo sapiens). The settings on record: at 1 µM.
Test [14] has as its target MAP kinase-activated protein kinase 2 (Homo sapiens) (UniProt P49137). The settings on record: at 0.1 µM.
The target is the same in test [15]. The settings on record: at 1 µM.
In test [16] the target is MAP kinase-activated protein kinase 3 (Homo sapiens) (UniProt Q16644). Particulars: at 0.1 µM.
Sequence of MAP kinase-activated protein kinase 3 (Homo sapiens) (Q16644 whole entry, looked up): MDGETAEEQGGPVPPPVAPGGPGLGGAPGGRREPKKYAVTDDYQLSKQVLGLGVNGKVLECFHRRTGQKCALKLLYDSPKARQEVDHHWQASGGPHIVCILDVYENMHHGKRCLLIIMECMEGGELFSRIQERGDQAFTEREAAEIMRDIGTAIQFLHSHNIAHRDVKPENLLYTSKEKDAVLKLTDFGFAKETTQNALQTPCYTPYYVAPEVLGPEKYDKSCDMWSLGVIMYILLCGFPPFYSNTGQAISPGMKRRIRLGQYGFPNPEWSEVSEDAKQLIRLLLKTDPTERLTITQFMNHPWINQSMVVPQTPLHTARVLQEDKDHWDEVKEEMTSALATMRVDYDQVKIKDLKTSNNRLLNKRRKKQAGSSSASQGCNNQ
The target is the same in test [17]. Particulars: at 1 µM.
For test [18], the target named is Serine/threonine-protein kinase MARK1 (Homo sapiens) (UniProt Q9P0L2). Particulars: at 0.1 µM.
Test [19] shares this target. The settings on record: at 1 µM.
For test [20], the target named is MAP/microtubule affinity-regulating kinase 3 (Homo sapiens) (UniProt P27448). Particulars: at 0.1 µM.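 Further: mean percent inhibition of MARK3 kinase activity, measured within the GSK PKIS screening panel.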
Sequence of MAP/microtubule affinity-regulating kinase 3 (Homo sapiens) (P27448 whole entry, looked up): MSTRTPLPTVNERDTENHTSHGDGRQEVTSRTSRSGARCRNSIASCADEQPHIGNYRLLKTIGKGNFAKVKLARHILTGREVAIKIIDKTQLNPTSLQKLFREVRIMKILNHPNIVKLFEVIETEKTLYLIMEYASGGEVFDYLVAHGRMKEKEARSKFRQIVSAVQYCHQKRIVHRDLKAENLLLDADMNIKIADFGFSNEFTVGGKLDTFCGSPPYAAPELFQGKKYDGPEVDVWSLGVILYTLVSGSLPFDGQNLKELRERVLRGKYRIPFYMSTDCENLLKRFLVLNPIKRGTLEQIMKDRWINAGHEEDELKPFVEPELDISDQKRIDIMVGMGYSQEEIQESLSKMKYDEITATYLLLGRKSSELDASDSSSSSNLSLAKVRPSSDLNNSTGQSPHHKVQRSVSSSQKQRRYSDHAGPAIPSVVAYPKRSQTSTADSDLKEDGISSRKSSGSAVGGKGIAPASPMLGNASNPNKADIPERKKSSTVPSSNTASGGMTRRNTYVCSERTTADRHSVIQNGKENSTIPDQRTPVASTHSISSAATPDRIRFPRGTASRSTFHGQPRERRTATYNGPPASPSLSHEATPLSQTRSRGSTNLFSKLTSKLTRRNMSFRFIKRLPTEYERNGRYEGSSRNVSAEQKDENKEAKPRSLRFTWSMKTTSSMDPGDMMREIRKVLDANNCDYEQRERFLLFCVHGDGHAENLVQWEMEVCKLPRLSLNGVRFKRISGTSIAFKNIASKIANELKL

Sequence of Serine/threonine-protein kinase Chk2 (Homo sapiens) (O96017 whole entry): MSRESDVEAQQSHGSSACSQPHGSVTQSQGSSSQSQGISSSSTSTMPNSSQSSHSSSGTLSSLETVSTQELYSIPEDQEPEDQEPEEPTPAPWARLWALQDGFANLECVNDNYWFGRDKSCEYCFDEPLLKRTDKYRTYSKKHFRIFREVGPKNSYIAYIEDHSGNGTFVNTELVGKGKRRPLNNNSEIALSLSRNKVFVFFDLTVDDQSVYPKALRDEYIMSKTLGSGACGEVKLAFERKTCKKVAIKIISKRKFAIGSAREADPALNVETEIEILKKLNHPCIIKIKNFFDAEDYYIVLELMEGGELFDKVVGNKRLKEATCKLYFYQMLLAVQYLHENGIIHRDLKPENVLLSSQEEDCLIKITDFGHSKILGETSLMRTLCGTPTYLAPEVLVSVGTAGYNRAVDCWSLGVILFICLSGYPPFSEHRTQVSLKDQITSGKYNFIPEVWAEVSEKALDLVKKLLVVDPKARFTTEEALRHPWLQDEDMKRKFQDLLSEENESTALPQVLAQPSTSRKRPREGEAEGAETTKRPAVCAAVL
Sequence of Calcium/calmodulin-dependent protein kinase type II subunit alpha (Homo sapiens) (Q9UQM7 whole entry): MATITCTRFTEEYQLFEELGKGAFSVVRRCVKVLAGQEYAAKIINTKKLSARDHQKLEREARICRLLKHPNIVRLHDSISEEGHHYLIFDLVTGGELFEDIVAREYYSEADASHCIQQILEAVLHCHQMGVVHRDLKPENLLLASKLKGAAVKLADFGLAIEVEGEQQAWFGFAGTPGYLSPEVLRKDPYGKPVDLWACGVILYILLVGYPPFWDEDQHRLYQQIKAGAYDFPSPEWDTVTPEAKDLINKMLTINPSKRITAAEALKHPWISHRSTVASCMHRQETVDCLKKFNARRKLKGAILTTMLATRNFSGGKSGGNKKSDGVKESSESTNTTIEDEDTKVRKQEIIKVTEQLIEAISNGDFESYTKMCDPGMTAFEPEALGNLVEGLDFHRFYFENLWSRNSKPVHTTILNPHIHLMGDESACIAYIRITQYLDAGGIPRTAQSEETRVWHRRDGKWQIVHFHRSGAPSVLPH
Sequence of Calcium/calmodulin-dependent protein kinase type II subunit delta (Homo sapiens) (Q13557 whole entry): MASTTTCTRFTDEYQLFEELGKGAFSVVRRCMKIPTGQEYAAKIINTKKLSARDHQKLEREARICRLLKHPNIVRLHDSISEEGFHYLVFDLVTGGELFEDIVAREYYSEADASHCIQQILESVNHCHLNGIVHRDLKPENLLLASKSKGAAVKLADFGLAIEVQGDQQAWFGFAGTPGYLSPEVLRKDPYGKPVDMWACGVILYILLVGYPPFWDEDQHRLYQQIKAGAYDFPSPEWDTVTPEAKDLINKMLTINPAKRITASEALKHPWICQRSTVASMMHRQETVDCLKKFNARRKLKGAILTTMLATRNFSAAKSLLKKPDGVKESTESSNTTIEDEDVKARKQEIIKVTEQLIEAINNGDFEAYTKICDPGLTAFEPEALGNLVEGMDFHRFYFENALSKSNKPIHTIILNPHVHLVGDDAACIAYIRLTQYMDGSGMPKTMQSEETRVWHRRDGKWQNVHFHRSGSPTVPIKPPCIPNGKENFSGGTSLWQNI
Sequence of MAP kinase-activated protein kinase 2 (Homo sapiens) (P49137 whole entry, looked up): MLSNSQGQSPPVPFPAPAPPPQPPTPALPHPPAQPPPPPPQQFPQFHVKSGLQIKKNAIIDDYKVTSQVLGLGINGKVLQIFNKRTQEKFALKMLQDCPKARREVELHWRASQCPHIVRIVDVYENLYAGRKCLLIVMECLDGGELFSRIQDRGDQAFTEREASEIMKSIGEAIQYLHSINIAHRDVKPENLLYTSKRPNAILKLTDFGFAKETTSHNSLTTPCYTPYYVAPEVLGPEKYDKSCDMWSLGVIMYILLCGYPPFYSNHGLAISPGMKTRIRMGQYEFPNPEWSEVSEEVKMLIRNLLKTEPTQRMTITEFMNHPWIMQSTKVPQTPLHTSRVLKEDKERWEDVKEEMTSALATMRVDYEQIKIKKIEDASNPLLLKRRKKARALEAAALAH

As to `O=C(Nc1n[nH]c2cc(-c3ccc(F)cc3)ccc12)C1CC1`, the inhibition (as a rule, the change of the read-out against control, counted positive when it falls) in test [1] was 5.83%; in [2], 2.59%; in test [3], 3.77%; in test [4], -0.12%; in [5] it was 1.07%; in test [6], 8.27%. Further, the inhibition in [7] was found to be 10.8%; in [8], 6.26%; in [9] it was 6.67%; in test [10], 9.31%; in test [11], 9.97%; in test [12] it was 1.56%. The inhibition was 0.81% in [13]; 4.23% in test [14]; 4.01% in [15]; 9.47% in test [16]; 8.99% in test [17]; 3.81% in test [18]. The inhibition worked out at 5.7% in [19] and 2.03% in test [20].
As to `Fc1cccc(COc2ccc(Nc3ncnc4sc(-c5ccco5)cc34)cc2Cl)c1`, the inhibition was -2.48% in test [1]; 3.02% in test [2]; 1.67% in test [3]; -1.87% in test [4]; -2.46% in [5]; 10.1% in test [6]. Besides, the inhibition in test [7] is 12.5%; in [8], 7.63%; in test [9], 8.84%; in [10], 13.2%; in test [11] it was 11.1%; in test [12] it was -1.11%. Besides, the inhibition was found to be 4.98% in [13]; 5.73% in [14]; 4.4% in [15]; 9.64% in [16]; 11% in [17]; 2.72% in test [18]. Besides, the inhibition in test [19] was 5.69%; in [20] it was 3.1%.
With `CS(=O)(=O)CCNCc1ccc(-c2ccc3ncnc(Nc4ccc(OCc5ccccc5)c(C(F)(F)F)c4)c3c2)o1`, the inhibition in test [1] was -1.78%; in [2], 1.83%; in test [3] it was 1.77%; in test [4], -0.46%; in test [5], -1.2%; in test [6] it was 8.46%. The inhibition in test [7] stood at 10.8%; in [8], 7.47%; in [9], 7.84%; in [10] it was 12.8%; in test [11] it was 10.9%; in test [12], 7.37%. Moreover, the inhibition was 2.23% in test [13]; 4.99% in test [14]; 3.73% in test [15]; 8.97% in [16]; 10.7% in test [17]; 2.72% in test [18]. Further, the inhibition in test [19] was found to be 4.11%; in [20], 3.87%.
With `[O-][S+]1CCN(Cc2ccc(-c3ccc4ncnc(Nc5ccc(OCc6cccc(F)c6)c(Cl)c5)c4c3)o2)CC1`, the inhibition in test [1] was found to be 0.16%; in test [2], 2.62%; in test [3], 3.95%; in test [4], 0.28%; in test [5], 2.28%; in test [6], 7.38%. In addition, the inhibition in test [7] was found to be 10.6%; in test [8], 1.91%; in test [9], 3.16%; in test [10], 6.57%; in test [11], 6.25%; in test [12] it was 0.51%. The inhibition in [13] stood at 2.24%; in test [14], 1.68%; in test [15], 1.59%; in [16], 7.01%; in [17] it was 7.37%; in test [18] it was 4.1%. Also, the inhibition in [19] was found to be 3.65%; in [20], 3.31%.
Regarding `N#Cc1c(NC(=O)CN2CCOCC2)sc2c1CCCC2`, the inhibition is 4.63% in test [1]; 3.07% in test [2]; 5.65% in [3]; -1.76% in test [4]; -1.41% in test [5]; 1.74% in test [6]. Moreover, the inhibition in test [7] stood at 5.06%; in [8], 1.85%; in [9] it was 4.14%; in [10], 5.34%; in test [11], 5.97%; in test [12], 2.25%. The inhibition was found to be 1.22% in test [13]; 2.32% in test [14]; 2% in [15]; 3.68% in test [16]; 5.44% in test [17]; 4.32% in test [18]. Moreover, the inhibition in test [19] came to 6.04%; in test [20], 4.14%.
Regarding `COc1cc2c(cc1Nc1nc(Nc3ccsc3C(N)=O)c3cc[nH]c3n1)N(C(=O)CN(C)C)CCC2(C)C`, the inhibition in test [1] is 10.5%; in [2], 7.45%; in test [3] it was 25.7%; in test [4] it was 3.29%; in test [5] it was 19.9%; in test [6], -0.75%. Besides, the inhibition in [7] was -2.52%; in test [8], 0.76%; in test [9] it was 21.1%; in [10], -1.5%; in test [11], 5.25%; in [12] it was 1.46%. Besides, the inhibition is 5.94% in [13]; -0.48% in test [14]; -0.86% in [15]; -0.72% in test [16]; -0.02% in test [17]; 6.98% in test [18]. Also, the results for the inhibition in test [19] and in test [20] were 11.9% and 5.88%, respectively.
Turning to `COc1cc(/C=N/Nc2ncnc3[nH]ncc23)ccc1O`, the inhibition in test [1] was 5.41%; in test [2], 2.57%; in test [3], 11.4%; in test [4], -0.14%; in test [5], -0.84%; in test [6], 26.1%. Further, the inhibition was found to be 66.1% in test [7]; 4.23% in test [8]; 23.8% in test [9]; 4.22% in test [10]; 4.2% in test [11]; 1.49% in test [12]. Besides, the inhibition in [13] came out at 1.35%; in test [14], 2.01%; in [15], 2.3%; in test [16], 2.87%; in test [17], 4%; in [18] it was 7.13%. Further, the values for the inhibition in test [19] and in [20] were 35.7% and 7.13%, respectively.

(Values after ChEMBL document CHEMBL1961873, “Compounds: GSK PKIS; Assays: Nanosyn kinase panel” (2012).)
